High-throughput results (PubChem BioAssay)
Hits are enriched below; roughly 19% of the tested compounds scored in any of these assays.
Giardia killer – Small Molecules that selectively kill Giardia lamblia: qHTS. Giardia lamblia trophozoite viability. activity change, % at 7.66 µM, hits read low. 340,000 compounds, 0.15% hits. AID 540267, 2011; in the data active means activity change below about -80%; inconclusive means between about -30% and that limit;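 further: parasites exposed to compound for two days anaerobically before the ATP read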
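Compounds were tested on trophozoites seeded at 100 cells/well and held 48 hrs at 37 deg C anaerobically. An ATP-based luminescent kit measured the remaining live cells.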
TDP1 inh – qHTS Assay for Inhibitors of Tyrosyl-DNA Phosphodiesterase (TDP1); 350,000 compounds, 0.28% hits; Potency, µM (top dose mostly 130 µM), most hits filed as inhibitors; recombinant TDP1, AlphaScreen DNA substrate cleavage; Tyrosyl-DNA phosphodiesterase 1 (Homo sapiens), Q9NUW8; further: nearly all actives have a fitted effect of over 40% in size
Target sequence (Q9NUW8 whole entry, looked up): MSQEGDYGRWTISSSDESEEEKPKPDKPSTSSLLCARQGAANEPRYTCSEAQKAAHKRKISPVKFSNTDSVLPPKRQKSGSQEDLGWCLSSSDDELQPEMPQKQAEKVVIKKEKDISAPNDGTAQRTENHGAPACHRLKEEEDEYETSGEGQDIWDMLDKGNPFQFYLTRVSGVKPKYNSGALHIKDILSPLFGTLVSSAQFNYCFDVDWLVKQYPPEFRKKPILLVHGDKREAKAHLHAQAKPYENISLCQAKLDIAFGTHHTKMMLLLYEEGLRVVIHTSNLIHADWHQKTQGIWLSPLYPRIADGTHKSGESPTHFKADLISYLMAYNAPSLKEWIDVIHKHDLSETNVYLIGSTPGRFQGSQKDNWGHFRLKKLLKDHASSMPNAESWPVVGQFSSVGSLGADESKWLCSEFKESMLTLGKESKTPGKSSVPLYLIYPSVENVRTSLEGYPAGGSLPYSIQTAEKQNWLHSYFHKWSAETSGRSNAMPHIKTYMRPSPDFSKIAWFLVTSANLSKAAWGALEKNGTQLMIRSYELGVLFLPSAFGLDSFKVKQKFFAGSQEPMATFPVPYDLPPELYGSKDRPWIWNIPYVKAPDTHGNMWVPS
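Tdp1 1 nM final; 15 min RT w/ cpd; substrate 15 nM, 5 min; beads 10 ug/ml, 10 min; AlphaScreen read. Neg ctrl: no enzyme.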
DT40 TDP1 no CPT – qHTS for Inhibitors of human tyrosyl-DNA phosphodiesterase 1 (TDP1): qHTS in cells in absence of CPT | Potency, µM (top dose mostly 46.2 µM), hits mostly inhibitors | DT40 Tdp1-/- hTDP1 cells, no CPT, ATP luminescence, 48 h | 420,000 compounds, 15% hits; further: nearly all actives have a fitted effect of over 55% in size
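Seeded 400 DT40-hTDP1 cells/well (vehicle DMSO, no 20 nM CPT); pinned compounds; ≥48 hr at 37 °C; CellTiter-Glo luminescence as viability measure.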
ELG1 repair inh – qHTS screen for small molecules that inhibit ELG1-dependent DNA repair in human embryonic kidney (HEK293T) cells expressing luciferase-tagged ELG1; HEK293T ELG1-luciferase reporter, luminescence, 16 h; DNA damage induced by 5-fluorouridine; Potency, µM (top dose mostly 46.1 µM), most hits filed as inhibitors; 330,000 compounds, 2.3% hits; further: nearly all actives have a fitted effect of over 55% in size
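Cells (2,000 per well) received 5-fluorouridine plus test compound or DMSO and were incubated 16 hr at 37 °C, 5% CO2. Luciferase activity was read by luminescence 30 min after ONE-Glo addition; signal suppression marked inhibition of damage-induced ELG1 function.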
IL1B secr inh – qHTS for Inhibitors of Inflammasome Signaling: IL-1-beta AlphaLISA Primary Screen. THP-1 LPS/ATP IL-1B secretion, AlphaLISA, 16 h; active compounds read low. activity change, % at 57.5 µM. 360,000 compounds, 4.7% hits; in the data active means activity change below about -50%; inconclusive means mostly about -30% to -49%
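THP-1 cells pretreated 1 hr with compounds (up to 57.5 uM final), then stimulated with LPS (250 ng/mL final) plus ATP (1.25 mM final); secreted IL-1B measured by AlphaLISA after 16 hr, decreased signal indicating inhibition.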
DT40 TDP1 CPT – qHTS for Inhibitors of human tyrosyl-DNA phosphodiesterase 1 (TDP1): qHTS in cells in presence of CPT | chicken DT40 Tdp1-/-;hTDP1 cells + 20 nM CPT, ATP luminescence, 48 h | 420,000 compounds, 12% hits | Potency, µM (doses to about 46.2 µM), actives largely listed as inhibitors; further: nearly all actives have a fitted effect of over 55% in size
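Chicken DT40 Tdp1-/- cells complemented with human TDP1, 400 cells/well, exposed to compounds plus 20 nM camptothecin for at least 48 h at 37 C; viability read as ATP content by CellTiter-Glo luminescence.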
Hits are given with their value; [ ] = dose if it differs, or a comment. Unless noted, the call rests on the fitted dose curve; in most records, active means well fitted curve in the direction sought with a large enough effect; inconclusive means small, poorly fitted or top-dose-only effect, or another doubt; inactive means no such curve, though single readings can be large; an effect the other way counts as inactive or inconclusive.

Cc1nnc(Sc2nc3c(c(=O)n(C)c(=O)n3C)n2Cc2ccc(Cl)cc2)s1 was read as Giardia killer inactive, TDP1 inh inactive, DT40 TDP1 no CPT 16.4µM, ELG1 repair inh inactive, IL1B secr inh inactive and DT40 TDP1 CPT inconclusive.
`CCN(CC(=O)Nc1cc(S(=O)(=O)N2CCOCC2)ccc1C)Cc1ccccc1` gave Giardia killer inactive, TDP1 inh inactive, DT40 TDP1 no CPT 13µM, ELG1 repair inh inactive, IL1B secr inh inactive and DT40 TDP1 CPT 16µM.
Cn1c(NN)nc2sc3c(c2c1=O)CC(C)(C)OC3 was read as Giardia killer inactive, TDP1 inh inactive, DT40 TDP1 no CPT inconclusive, ELG1 repair inh inactive, IL1B secr inh inactive and DT40 TDP1 CPT inconclusive.
Screening O=C(Nc1ccc([N+](=O)[O-])cc1)Nc1ccc(OC(F)F)c(Cl)c1 returned Giardia killer inactive, TDP1 inh inactive, DT40 TDP1 no CPT 1.64µM, ELG1 repair inh inconclusive, IL1B secr inh -88.8 and DT40 TDP1 CPT 2.31µM.
Screening CCOc1ccc2nc(SC3CC(=O)N(c4ccc(C)cc4)C3=O)sc2c1 (stereo unspecified) returned Giardia killer inactive, TDP1 inh inactive, DT40 TDP1 no CPT 4.61µM, ELG1 repair inh inconclusive, IL1B secr inh inactive and DT40 TDP1 CPT 4.61µM.
Screening CCOC(=O)c1ccc(NC(=O)Cn2cc(C(=O)c3ccc(Cl)cc3)c(=O)c3ccc(C)nc32)cc1 returned TDP1 inh inactive, DT40 TDP1 no CPT 3.26µM and DT40 TDP1 CPT 4.61µM.
COc1cc2c(cc1OC)n(Cc1cccc(C(F)(F)F)c1)c(=O)n1nc(-c3ccccc3)nc21 was read as TDP1 inh inactive, DT40 TDP1 no CPT inactive and DT40 TDP1 CPT inactive.
CC(C)C[C@H](NC(=O)c1[nH]cnc1C(=O)Nc1ccccc1)C(=O)OC(C)(C)C was read as Giardia killer inactive, TDP1 inh inactive, DT40 TDP1 no CPT inconclusive, ELG1 repair inh inconclusive, IL1B secr inh inactive and DT40 TDP1 CPT 25.9µM.
Screening CCOc1ccc(C(=O)Nc2cccc(-c3cc4ccccc4oc3=O)c2)cc1[N+](=O)[O-] returned Giardia killer inactive, TDP1 inh inactive, DT40 TDP1 no CPT 23µM, ELG1 repair inh inconclusive, IL1B secr inh inactive and DT40 TDP1 CPT 23µM.
Screening CCOC(=O)c1sc(-c2ccccc2)cc1NC(=O)Nc1ccc([N+](=O)[O-])cc1 returned Giardia killer inactive, TDP1 inh inactive, DT40 TDP1 no CPT 20.6µM, ELG1 repair inh 6.51µM, IL1B secr inh inactive and DT40 TDP1 CPT inconclusive.
`c1ccc(-c2ncc(CSc3nncn3-c3ccccc3)s2)cc1` gave Giardia killer inactive, TDP1 inh inactive, DT40 TDP1 no CPT 18µM, ELG1 repair inh inactive, IL1B secr inh inactive and DT40 TDP1 CPT inconclusive.
`O=C(Nc1ncnc2sc3c(c12)CCCC3)c1ccncc1` gave Giardia killer inactive, TDP1 inh inactive, DT40 TDP1 no CPT inactive, ELG1 repair inh inactive, IL1B secr inh inactive and DT40 TDP1 CPT inactive.
Screening Cc1c(C(=O)N2CCCCC2)c(S(=O)(=O)N2CCc3ccccc32)c(C)n1C returned Giardia killer inactive, TDP1 inh inactive, DT40 TDP1 no CPT inactive, ELG1 repair inh inactive, IL1B secr inh inactive and DT40 TDP1 CPT inactive.
For CCC(=O)Nc1nc(-c2ccc3c(c2)OCCO3)cs1 the results were Giardia killer inactive, TDP1 inh inactive, DT40 TDP1 no CPT inactive, ELG1 repair inh inconclusive, IL1B secr inh inconclusive and DT40 TDP1 CPT inconclusive.
`Cc1cc(N(C)C)ccc1/C=C/c1ccnc2ccccc12` gave DT40 TDP1 no CPT 7.94µM and DT40 TDP1 CPT 11.2µM.
Screening CN(C)c1ccc(C(CNS(=O)(=O)c2ccc(F)cc2)N2CCCC2)cc1 (stereo unspecified) returned TDP1 inh inactive, DT40 TDP1 no CPT inconclusive and DT40 TDP1 CPT inconclusive.
Cc1cccc(NC(=O)c2sc3nc4c(c(-c5cccs5)c3c2N)CN(C)CC4)c1 was read as Giardia killer inactive, TDP1 inh inactive, DT40 TDP1 no CPT inconclusive, ELG1 repair inh inconclusive, IL1B secr inh -86.2 and DT40 TDP1 CPT inconclusive.
`Cc1c2ccncc2cc2c1[nH]c1ccccc12` gave Giardia killer inactive, DT40 TDP1 no CPT 6.5µM, IL1B secr inh -96 and DT40 TDP1 CPT 5.8µM.
Screening c1ccc2c(c1)NC1(CCCCC1)n1c-2nc2ccccc21 returned Giardia killer inactive, TDP1 inh inactive, DT40 TDP1 no CPT inactive, ELG1 repair inh inconclusive, IL1B secr inh inactive and DT40 TDP1 CPT inactive.
`N#CC1C=Cc2c(ccc3ccccc23)N1C(=O)c1ccccc1` (stereo unspecified) gave Giardia killer inconclusive, DT40 TDP1 no CPT 0.92µM, IL1B secr inh -66.2 and DT40 TDP1 CPT 0.581µM.
`COc1ccc(CN2CCN(C(C)=O)CC2)cc1OC1CCN(C(=O)c2ccc3[nH]c(C)c(C)c3c2)CC1` gave DT40 TDP1 no CPT inactive and DT40 TDP1 CPT inactive[9.04 µM].
For COc1ccc(CN(C)C(=O)Cn2ccc(N)nc2=O)cc1OC the results were Giardia killer inactive, TDP1 inh inactive, DT40 TDP1 no CPT inactive, ELG1 repair inh inactive, IL1B secr inh inactive and DT40 TDP1 CPT inactive.
Screening CC(C)OC(=O)c1c(-c2ccccc2)c(-c2ccccc2)nn(C)c1=O returned Giardia killer inactive, TDP1 inh inactive, DT40 TDP1 no CPT 21µM and DT40 TDP1 CPT inconclusive.
Screening O=C(Nc1cccc(C(=O)OCc2cc(=O)n3nc(C4CC4)sc3n2)c1)c1cccc(Cl)c1 returned TDP1 inh inactive, DT40 TDP1 no CPT 16µM and DT40 TDP1 CPT 12µM.
`CCOCCCNC(=O)/C(C#N)=C/c1cc(OC)c(O)c([N+](=O)[O-])c1` gave Giardia killer inactive, TDP1 inh inactive, DT40 TDP1 no CPT 2.9µM, ELG1 repair inh inactive, IL1B secr inh inactive and DT40 TDP1 CPT 3.7µM.
CCOc1cc(C(=O)OCC(=O)c2c(C)[nH]c3ccccc23)ccc1OCC(=O)N1CCOCC1 was read as Giardia killer inactive, TDP1 inh inactive, DT40 TDP1 no CPT inconclusive, ELG1 repair inh 16.4µM, IL1B secr inh inactive and DT40 TDP1 CPT inconclusive.
Cc1cccn2c(=O)c3cc(C(=O)NCCN4CCOCC4)c(=N)n(CCN4CCOCC4)c3nc12 was read as Giardia killer inactive, DT40 TDP1 no CPT inactive, ELG1 repair inh inactive, IL1B secr inh inactive and DT40 TDP1 CPT inactive.
For CCO[C@@H]1OC(C(=O)NCc2nc3ccccc3[nH]2)=C[C@H](c2ccc(C(F)(F)F)cc2)[C@H]1CCCO the results were Giardia killer inactive, TDP1 inh inactive, DT40 TDP1 no CPT inconclusive, ELG1 repair inh inconclusive, IL1B secr inh -64 and DT40 TDP1 CPT inconclusive.
`Cc1cccn2cc(COc3cccc([N+](=O)[O-])c3)nc12` gave Giardia killer inactive, TDP1 inh inactive, DT40 TDP1 no CPT inactive, ELG1 repair inh inconclusive, IL1B secr inh inactive and DT40 TDP1 CPT inactive.
Cc1cccc(OCC(O)CN2CCc3ccccc3C2)c1 (stereo unspecified) was read as Giardia killer inactive, TDP1 inh inactive, DT40 TDP1 no CPT inconclusive, ELG1 repair inh inactive, IL1B secr inh inactive and DT40 TDP1 CPT inconclusive.
`CC(C)N(C)c1ncnc2c1ncn2[C@H]1CN(Cc2ccc(Cl)cc2)C[C@@H](CO)O1` gave DT40 TDP1 no CPT inconclusive, IL1B secr inh inactive and DT40 TDP1 CPT inconclusive.
`N#CCN(N=Nc1ccccc1)c1ccccc1` gave Giardia killer inactive, DT40 TDP1 no CPT inactive, ELG1 repair inh inactive, IL1B secr inh inactive and DT40 TDP1 CPT inactive.
For O=C(CC(=O)NC1CCCCC1)N/N=C/c1ccc(Cl)cc1 the results were Giardia killer inactive, TDP1 inh inactive, DT40 TDP1 no CPT inactive, ELG1 repair inh inactive, IL1B secr inh inactive and DT40 TDP1 CPT inactive.
